Source: PubChem BioAssay AID2716 (Broad Institute, 2010)
“And” between values parts separate entries of the source, which are not always exact repeats. Equal entries are not always repeated. About 3,300 (1%) of roughly 320,000 compounds were called active.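 How the source made its calls: active means every valid replicate shows activation above 250% relative to neutral control wells; inactive means the rest, any valid replicate at or below 250%.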 What follows is part of a selection rich in actives, with near analogues and random picks from the rest.

Test: restored growth of temperature-sensitive Mot1-301 yeast – S. cerevisiae, ATP luminescence, 38.5C, SUMOylation pathway inhibitor project, primary screen (AID 2716);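 further: OY570 slx delta 5 strain wells were the positive control but not used for scaling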
Conditions: S. cerevisiae Mot1-301 growth rescue, at 18.8 µM, active compounds read high, percent above DMSO median, 100 means doubled

Structure (SMILES) | growth rescue
COc1cc(/C=N/O)cc(Br)c1OS(=O)(=O)c1ccc(C)cc1 | 13.1% (inactive)
COCCCN1C(=O)c2ccc(C(=O)Nc3ccc(OC)cc3OC)cc2C1=O | 994% (active)
CC(CNc1ccc([N+](=O)[O-])c2cccnc12)Nc1c([N+](=O)[O-])cc(C(F)(F)F)cc1[N+](=O)[O-] (stereo not drawn) | 469% (inactive)
CCOc1ncccc1C(=O)Nc1ccc2c(c1)OCCO2 | 6.77% (inactive)
Cc1ccc(N2C(=O)CC(Sc3ncn[nH]3)C2=O)cc1 (stereo not drawn) | 287% (active)
Cc1nn(Cc2ccc(F)cc2)c(C)c1NC(=O)c1noc2c1CCc1ccccc1-2 | -2.02% (inactive)
Cc1cccc(NC(=O)CCn2c(=O)oc3ccccc32)c1 | -12.1% (inactive)
COc1ccc(C)cc1NC(=O)C(Sc1ccccc1)c1ccccc1 (stereo not drawn) | -9.29% (inactive)
COc1ccc(OC)c(-n2cc3c(=O)n(C)c(=O)n(C)c3c2)c1 | 2.1% (inactive)
C=CCC(Nc1ccccc1)c1cccc(OC)c1OC (stereo not drawn) | -16.1% (inactive)
CCN(CC)c1ccc(C(=O)OCC(=O)c2ccco2)cc1 | -12.1% (inactive)
Cc1ccc(OCC(=O)NC(C)c2ccccc2)cc1C (stereo not drawn) | -6.93% (inactive)
CN(C)C(=O)c1coc2nc3ccccc3nc12 | 924% (active)
CCCCc1c(O)nc2n(c1=O)CCS2 | -12.2% (inactive)
CCCCc1nccn1CCn1ccnc1CCCC | 1.48% (inactive)
CC1CCCCN1CCCNc1ccc(C(CC(N)=O)NC(=O)c2ccccc2)cc1[N+](=O)[O-] (stereo not drawn) | -18.3% (inactive)
CC1(c2ccccc2)NC(=O)N(CC(=O)Nc2cc(Cl)ccc2N2CCOCC2)C1=O (stereo not drawn) | 268% (inactive)
NC(N)=NCCCc1cn(CC(=O)N2CCNCC2)nn1 | 3.99% (inactive)
Cc1ccc(N(C(=O)c2ccc(CN3CCOCC3)o2)C(C(=O)NCCC(C)C)c2cccs2)c(C)c1 (stereo not drawn) | -1.16% (inactive)
Cc1ccc(OC(=O)c2c(C)nn(-c3ccccc3)c2C)cc1 | -15.1% (inactive)
COc1cc(CC(=O)N2CCC(n3nccc3NC(=O)C3CC3)CC2)cc(OC)c1OC | 7.3% (inactive)
COc1ccccc1/C=C/C(=O)NC(=S)N1CCOCC1 | 413% (active)
CCOc1ccc(C(C(=O)NCCOC)N(CCOC)C(=O)CCC(=O)Nc2ccccn2)cc1 (stereo not drawn) | 0.544% (inactive)
Cc1nn(Cc2ccccc2)c(C)c1NS(=O)(=O)c1ccccc1 | 0.754% (inactive)

Structure (SMILES) | growth rescue
COc1ccc(CNCCCO)cc1OC | -14.2% (inactive)
O=C(O)CC(CC(=O)N1CCOCC1)c1ccccc1 (stereo not drawn) | -13.1% (inactive)
N#CC(C#N)=CN=c1ccn(Cc2ccc(Cl)cc2Cl)cc1 | 813% (active)
O=C(O)C1C2C=CC(C2)C1C(=O)NCc1ccccc1 (stereo not drawn) | -11% (inactive)
COc1cc(OC)c(C(=O)NCc2ccc3c(c2)OCO3)cc1OC | 1.21% (inactive)
Cc1ccc2c(c1)N(CC(=O)N1CCOCC1)C(=O)CO2 | 4.76% (inactive)
CC(C)(C)c1ccc(C(=O)NNC(=O)Cc2ccccc2)cc1 | 10.6% (inactive)
COc1ccc(C(=O)COC(=O)CN2C(=O)C3CC=CCC3C2=O)c(OC)c1 (stereo not drawn) | 9.86% (inactive)
CC1(C)SC2C(NC(=O)COc3ccccc3)C(=O)N2C1C(=O)O (stereo not drawn) | 3.56% (inactive)
O=C(OC1CCOC1=O)c1cccc(S(=O)(=O)Nc2ccc(F)cc2)c1 (stereo not drawn) | 535% (active)
O=S1(=O)CC/C(=N\Nc2ccc(F)cc2)c2ccsc21 | 423% (active)
CC(=O)c1ccc(NC(=O)c2ccc(-n3cncn3)c([N+](=O)[O-])c2)cc1 | 62.2% (inactive)
Cc1ccc(S(=O)(=O)N(C)c2nc3ccccc3n3c(C(C)C)nnc23)cc1 | 138% (inactive)
CCC(C(=O)NC1CCCCC1)N(C(=O)c1snc(C(N)=O)c1N)c1ccc(OC)cc1OC (stereo not drawn) | -10.5% (inactive)
CCCCCCCCCCCCN1[C@@H](CC(C)=O)c2cc(F)cc(F)c2S1(=O)=O | -17.6% (inactive)
CCSC(C)CC1C/C(=N/O)c2c(C)noc2C1 (stereo not drawn) | 5.53% (inactive)
O=C(CSc1nnc(-c2ccncc2)o1)Nc1cccc(Cl)c1 | -11.5% (inactive)
Cn1c(=O)c2c(SCC(=O)NCC3CCCO3)nc(CC(C)(C)C)nc2n(C)c1=O (stereo not drawn) | 4.63% (inactive)
CCOc1ccc(/C=N/Nc2nncc(-c3ccccc3)n2)cc1OC | 999% (active)
CC1CCCN(Cc2nc3c(c(=O)n(C)c(=O)n3C)n2CC(=O)c2ccccc2)C1 (stereo not drawn) | -2.98% (inactive)
CCc1cc(=O)oc2cc(C)cc(OCC(=O)N3CCC[C@@H]3C(=O)O)c12 | 694% (active)
CN(NC(=O)c1ccccc1F)c1nc(C(F)(F)F)nc2ccccc12 | 658% (active)
COc1cc(NC(=O)C2=CC(c3ccc(C)cc3)=NS(=O)(=O)N2C)cc(OC)c1OC | 18.9% (inactive)
Cc1cccc(N(C)C(=O)c2cc3c(=O)[nH]c4ccc(C)cc4c3s2)c1 | 675% (active)

Structure (SMILES) | growth rescue
Cc1ccc(CNC(=O)C2(C(F)(F)F)C/C(=C\Cc3ccccc3)CCCO2)o1 (stereo not drawn) | 17.2% (inactive)
CC(CN1CCCCC1)c1ccccc1 (stereo not drawn) | 7.87% (inactive)
CCCCCc1c(C)nc(N2CCN(Cc3ccc4c(c3)OCO4)CC2)[nH]c1=O | -20.3% (inactive)
CN1CCN(C(=O)C2C3C=CC(C3)C2C(=O)O)CC1 (stereo not drawn) | 0.946% (inactive)
COc1ccccc1/C=C/C(=O)NC1CC2CCC1C2 (stereo not drawn) | -19.4% (inactive)
COC(=O)Cn1c(O)c(N=NC(=O)OC)c2ccccc21 | -22.3% (inactive)
COc1cc(CN2CCNC(=O)C2CC(=O)NCCc2ncccc2C)cc(OC)c1 (stereo not drawn) | 662% (active)
CCCc1c(C(=O)N/N=C(\C)CCc2ccc(OC)cc2)nnn1-c1nonc1N | 3.62% (inactive)
COc1ccnc2c1c(=O)n(Cc1cccc(F)c1)c(=O)n2C | 95.4% (inactive)
O=C(NCCCN1CCOCC1)c1cn(-c2ccccc2)nc1-c1ccc(F)cc1 | -27.9% (inactive)
COc1ccccc1CC(=O)Nc1ccc([N+](=O)[O-])cc1OC | -7.23% (inactive)
Oc1c(Cl)cc(Cl)c(Cl)c1Cc1c(O)c(Cl)cc(Cl)c1Cl | 482% (active) and 481% (active)
CCOC(=O)CCc1c(C)c(C#N)c2[nH]c3ccccc3n2c1=O | -0.685% (inactive)
O=C(CCNC(=O)c1ccc([N+](=O)[O-])cc1)Nc1ccccc1N1CCOCC1 | -1.52% (inactive)
Cc1nc2ccc(C(=O)N(C)CC3CCCN(CCc4ccc(Cl)cc4)C3)cc2[nH]1 (stereo not drawn) | 3.97% (inactive)
S=C(Nc1cccc(Cl)c1)Nc1ccc2c(c1)OCCO2 | -16% (inactive)
CS(=O)(=O)N(CC(=O)N/N=C/c1ccccn1)c1ccc(Oc2ccccc2)cc1 | 6.74% (inactive)
O=C1CCCN2N=C(SCC(=O)Nc3ccc(Br)cc3)SC2=N1 | -5.37% (inactive)
O=C(Nc1cccc(F)c1)NC1CCCCCCC1 | 2.77% (inactive)
COc1ccccc1CSc1ncc(-c2ccc([N+](=O)[O-])cc2)[nH]1 | 1260% (active)
NC1=C([N+](=O)[O-])C(c2ccccc2)C2=C(CCCC2=O)O1 (stereo not drawn) | -9.51% (inactive)
COCCn1c(CN2CCC(Cc3ccccc3)CC2)nc2c1c(=O)n(C)c(=O)n2C | -13.7% (inactive)
Cc1ccc(CNC(=O)COC(=O)C2CCC2)cc1 | -6.16% (inactive)
C/C(CC(C)C)=N\Oc1nc(C)cc(C)n1 | -10.5% (inactive)

Structure (SMILES) | growth rescue
CCOc1ccc(N(CC)S(=O)(=O)c2cccc3nsnc23)cc1 | 487% (active)
CCOC(=O)C1(Cc2cccc(OC)c2)CCN(C(C)COC)CC1 (stereo not drawn) | 9.8% (inactive)
Cc1ccc(-c2nc(COC(=O)c3c(C)noc3C)cs2)cc1 | 0.699% (inactive)
CCc1noc(C)c1C(=O)Oc1ccc(N(C)S(=O)(=O)c2ccc(C)c(C)c2)cc1 | -5.53% (inactive)
Fc1ccc2cnc(-c3ccccc3)cc2c1 | 110% (inactive)
COc1cccc(OC)c1C(=O)Nc1ccc2c(c1)n(C)c(=O)n2C | 676% (active)
O=C(Nc1ccc(S(=O)(=O)Nc2ncccn2)cc1)C12CC3CC(CC(C3)C1)C2 | 35.6% (inactive)
O=C(NNC(=O)c1ccc(-n2cncn2)c([N+](=O)[O-])c1)c1ccccc1 | 126% (inactive)
Cc1ccc(C)c(S(=O)(=O)Nc2cccc(-n3cnnn3)c2)c1 | -7.94% (inactive)
O=C(Oc1ccccc1Cl)c1ccc(N2CCOCC2)c([N+](=O)[O-])c1 | 334% (active)
Cc1cc(NC(=O)CSc2ncc(C(F)(F)F)cc2Cl)no1 | 6.57% (inactive)
Cc1ccc(N(C(=O)c2ccc(S(=O)(=O)N(C)C)cc2)C2C=CS(=O)(=O)C2)cc1 (stereo not drawn) | -4.36% (inactive)
Cc1ccc(C)c(S(=O)(=O)n2cnc3ccccc32)c1 | 439% (active)
Cc1ccc(/C=N/NC(=O)c2sccc2OCc2ccc(F)cc2)cc1 | 17.9% (inactive)
CO/N=C(\C(=O)N[C@@H]1C(=O)N2C(C(=O)O)=C(COC(C)=O)CS[C@H]12)c1csc(N)n1 (stereo in doubt) | -1.64% (inactive) and 233% (inactive)
COc1ccccc1CNC(=O)[C@@H]1CCCN1C(=O)[C@@H]1Cc2ccccc2CN1C(=O)OC(C)(C)C | -1.52% (inactive)
COc1ccc(S(=O)(=O)N2CCOC2CNC(=O)C(=O)NCc2ccncc2)cc1C (stereo not drawn) | 392% (active)
O=C(CSCc1cccs1)N1CCCC1 | -5.87% (inactive)
COc1ccc(N2C(=O)CC(Sc3n[nH]c(-c4ccc(C)cc4)n3)C2=O)cc1 (stereo not drawn) | 257% (inactive)
O=C(OC1CCCCC1=O)c1cccc(S(=O)(=O)NCc2ccccc2)c1 (stereo not drawn) | 12.9% (inactive)
COc1cc(/C=N/O)cc(Br)c1OCc1cccc(Cl)c1 | -7.89% (inactive)
